HPGD inh: HPGD (human) dehydrogenase inhibition; P15428; purified HPGD, NADH fluorescence kinetic, PGE2 substrate; Potency, µM, for the others: at the highest dose activity change, negative = inhibition, hits mostly inhibitors; 4.3% of 150,000 active; AID 894; also: potency is read from the fitted curve at half-maximal effect
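20 nM HPGD preincubated 15 min at room temperature with compound in 50 mM Tris-HCl pH 8, 0.01% Tween 20. Started with 1 mM NAD+ and 30 uM prostaglandin E2; NADH fluorescence (360/450 nm) read 5 times over 30-s intervals, last minus first.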
ALOX12 inhib: blocks human 12-lipoxygenase activity; P18054; purified 12-hLO, xylenol orange hydroperoxide absorbance; Potency, µM (series often up to 57.1 µM), without a hit: top-dose activity change, negative = inhibition, hits mostly inhibitors; 0.12% of 150,000 active; AID 1452; active = well fitted curve in the direction sought with a large enough effect; inconclusive = small, poorly fitted or top-dose-only effect, or another doubt; inactive = no such curve, though single readings can be large; an effect the other way counts as inactive or inconclusive; also: potency is read from the fitted curve at half-maximal effect; nearly all actives have a fitted effect of over 55% in size
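Purified human 12hLO (150 nM), preincubated 15 min with compound, then 40 uM arachidonic acid for 30 min, room temperature, Hepes pH 7.0 with 0.01% Triton X-100. Hydroperoxide detected by ferrous iron/xylenol orange; 573/405 nm absorbance ratio gives reaction progress.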
IMPase Li inh: cell-permeable IMPase inhibitors with lithium potentiation. Potency, µM (highest dose often 59.4 µM), without a hit: top-dose activity, negative = IMPase inhibition, usual class: inhibitors. CHO-M1 cells, IP1 TR-FRET (IP-One), carbachol + lithium. AID 1457. 0.35% of 210,000 active; active = well fitted curve in the direction sought with a large enough effect; inconclusive = small, poorly fitted or top-dose-only effect, or another doubt; inactive = no such curve, though single readings can be large; an effect the other way counts as inactive or inconclusive;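 also: IP1 builds up when IMPase is blocked and the TR-FRET signal falls; potency is read from the fitted curve at half-maximal effect; plate controls were basal vehicle for no effect and high inhibitor control for full effect; nearly all actives have a fitted effect of over 50% in size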
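Readout is a homogeneous TR-FRET IP1 immunoassay (Ex 320, Em 665 and 620), where raised cytosolic IP1 lowers signal. Cells were CHO-M1 treated 30 min at 37C with test compounds plus a little lithium; AC50 values came from Hill-equation fitting.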
ALDH1A1 inh: inhibitors of human aldehyde dehydrogenase 1A1; Potency, µM (titrated, usually from 75.3 µM), for inactives: top-dose activity, negative = inhibition, hits mostly inhibitors; 7.3% of 220,000 active; Purified ALDH1A1, NADH fluorescence, propionaldehyde substrate; AID 1030; P00352;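 also: potency is read from the fitted curve at half-maximal effect; plate controls were no enzyme wells and a reference inhibitor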
Target sequence (P00352 whole entry, looked up): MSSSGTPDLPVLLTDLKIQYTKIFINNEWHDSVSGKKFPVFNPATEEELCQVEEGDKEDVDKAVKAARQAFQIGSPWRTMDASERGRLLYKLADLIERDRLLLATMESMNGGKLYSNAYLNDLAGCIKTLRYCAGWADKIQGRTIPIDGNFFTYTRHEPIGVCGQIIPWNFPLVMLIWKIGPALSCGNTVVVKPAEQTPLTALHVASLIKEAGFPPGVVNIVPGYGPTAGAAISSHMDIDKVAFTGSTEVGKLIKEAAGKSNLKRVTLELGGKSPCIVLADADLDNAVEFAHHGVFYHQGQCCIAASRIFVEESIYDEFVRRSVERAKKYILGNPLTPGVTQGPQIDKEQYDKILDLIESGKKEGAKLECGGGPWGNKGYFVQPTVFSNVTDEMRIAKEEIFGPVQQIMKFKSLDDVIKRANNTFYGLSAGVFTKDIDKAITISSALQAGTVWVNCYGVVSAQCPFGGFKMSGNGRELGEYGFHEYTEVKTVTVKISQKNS
PNC assembly inh: inhibitors of perinucleolar compartment assembly; PC3M PTB-GFP, PNC prevalence imaging, 16 h; stronger effect = lower value; AID 2417; 3.1% of 140,000 active; activity change (PNC), negative = inhibition, % at 10 µM;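 active = readout at or below -70, meaning at least 70% loss of cells showing the perinucleolar compartment, a nuclear body marking cancer cells; inconclusive = readout between -30 and a set limit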;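 also: plate controls were DMSO wells for no effect and camptothecin positive control wells for full effect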
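Read-out is percentage of cells bearing a perinucleolar compartment, from automated 20x imaging of fixed, Hoechst-stained PC3M PTB-GFP cells. Cells were seeded 4 h, then exposed 16 h to compound (23 nl of library stock) in duplicate plates.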
IMPase inh: membrane-permeable compound that blocks inositol monophosphatase; P97697; CHO-M1 cells, IP1 accumulation, HTRF TR-FRET ratio; inhibition (IP1 accumulation), % at 46.1 µM; 120,000 tested, under 10 active; AID 901; active = well fitted curve in the direction sought with a large enough effect in the signal ratio, not every such curve was filed as active; inconclusive = small, poorly fitted or top-dose-only effect, or a change in a side signal; inactive = no such curve, though single readings can be large or run the other way; the % refers to the signal ratio;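 also: cells stimulated with carbachol in lithium chloride buffer; plate controls were DMSO basal wells for no effect and reference inhibitor wells for full effect; higher means more IMPase inhibition seen as more IP1 and lower FRET ratio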
Target sequence (P97697 whole entry, looked up): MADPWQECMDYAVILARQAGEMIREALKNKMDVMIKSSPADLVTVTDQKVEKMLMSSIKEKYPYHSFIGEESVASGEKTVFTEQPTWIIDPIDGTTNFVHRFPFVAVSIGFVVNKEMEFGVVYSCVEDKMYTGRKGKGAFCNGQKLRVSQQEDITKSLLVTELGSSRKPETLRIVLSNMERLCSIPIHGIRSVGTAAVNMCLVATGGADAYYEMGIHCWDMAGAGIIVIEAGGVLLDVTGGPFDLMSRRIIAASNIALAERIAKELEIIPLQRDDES
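Seeded CHO-M1 cells were dosed with compound at up to 46 uM, stimulated with carbachol for 30 min, then lysed in IP-One detection reagents. Higher IP1 lowers the TR-FRET signal.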
* marks the source's active call; other numbers are inactive results; ? = inconclusive; . = not tested or not shown; [ ] = remark or other dose. Compounds with a hit are over-represented: about 11% of the library has one in this group of screens. Unless noted, calls follow the shape of the dose curve; as a rule, active = well fitted inhibition curve with a large enough effect (not every such curve was filed as active); inconclusive = small, poorly fitted or top-dose-only effect, or another doubt; inactive = no such curve, though single readings can be large or run the other way. Unless noted, % is scaled to controls: 0 for no effect and ±100 for the full control effect.

SMILES	HPGD inh	ALOX12 inhib	IMPase Li inh	ALDH1A1 inh	PNC assembly inh	IMPase inh
CCOC(=O)N1CCN(C(=O)c2ccc3c(=O)n(-c4ccc(OC)cc4OC)c(=S)[nH]c3c2)CC1	-11%	0%	-3%[38.3 µM]	-8%	34	5
O=Cc1ccc(CO)o1	-10%	-1%	6%	?	.	.
Cc1ccccc1N=C/C=C1/C=C(c2ccccc2)OC(C)(C)O1	-19%	-9%	11%	2.2µM*	-10	.
O=C(c1cc2ccccc2c(=O)o1)N1CCCC1	-13%	-1%	1%	-7%	20	.
CCCCC(=O)Nc1ccc(NC(=S)NC(=O)c2cccs2)cc1OC	-11%	2%	3%	20µM*	?	.
CN(C)CN1C(=O)S/C(=C2/C(=O)N(CN(C)C)c3ccccc32)C1=O	0%	3%[11.4 µM]	10%	-2%[13.5 µM]	.	.
COc1ccc(C(=O)/C=C/Nc2ccc([N+](=O)[O-])cc2)cc1	-20%	-4%	-14%	40µM*	80	.
O=C1NC(=S)S/C1=C\c1ccc(SCc2ccco2)o1	7.1µM*	-23%	49%	0.89µM*	-27	.
C1CCCCCC2(CCCCC1)OCC(CN1CCOCC1)O2 (stereo not given)	-9%	-2%	-29%	-2%	?	.
COc1ccc(-c2nc(-c3ccccc3)c(Nc3c(C)cccc3C)o2)cc1	-11%	-2%	3%	2%	.	.
COc1ccccc1NC(=S)NC(NC(=O)c1ccco1)C(Cl)(Cl)Cl (stereo not given)	-21%	-8%	23%	14µM*	8	-11
CN1CCC2(CC1)N=C(c1ccc(F)cc1)C(=S)N2C(=O)c1ccccc1	.	1%	.	22µM*	57	11
N=C1/C(=C\c2ccc(-c3cccc(Cl)c3)o2)C(=O)N=C2SC=C(c3ccccc3)N12	14µM*	-20%	3%	?	?	-4
CC(N)=NCCCC(N)C(=O)O (stereo not given)	3%	.	5%	-2%	.	.
CC(C)c1ccc(Nc2c(-c3ccc(N4CCOCC4)cc3)nc3ncccn23)cc1	.	.	.	.	.	1
COc1ccc(C2=C(N3CCN(c4cccc(C)c4)C(C)C3)c3ccccc3C2=O)cc1 (stereo not given)	.	.	.	.	.	9
Cc1cc(S(=O)(=O)Nc2cc3c(cc2Cl)n(C)c(=O)c(=O)n3C)ccc1F	.	.	.	.	.	4
CCCc1cc(C(=O)Nc2nccs2)cs1	10µM*	-28%	14%[38.3 µM]	?	-26	22
COC1CCCCC1Nc1ccc(C)c(C)c1 (stereo not given)	-5%	-2%	-1%	10µM*	-26	-7[0.369 µM]
CC(=O)N1CCc2cc(NS(=O)(=O)c3cccs3)ccc21	25µM*	-2%	1%[38.3 µM]	-5%	-21	2
COC(=O)NC(c1ccco1)C(C(C)=O)C(=O)OC (stereo not given)	.	.	.	4%[13.5 µM]	.	.
Cc1ccc(CSc2ncn(-c3ccccc3)n2)cc1	20µM*	-17%	82%[38.3 µM]	16µM*	-27	17
CCN(CC)C(=O)C1CCCN(Cc2ccccc2C(F)(F)F)C1 (stereo not given)	-13%	-8%	30%[38.3 µM]	3.5µM*	5	0
CCC(=O)NCCn1c(C)cc2ccccc21	-1%	-3%	-10%[38.3 µM]	4%	42	-1
C=C1CCC(=O)C(C)CCC2C1CC2(C)C (stereo not given)	-11%	4%	-1%	-6%	.	.
SMILES	HPGD inh	ALOX12 inhib	IMPase Li inh	ALDH1A1 inh	PNC assembly inh	IMPase inh
CCOc1ccc(NC(=O)C2CC(C)=C(C)CC2C(=O)O)cc1 (stereo not given)	-8%	-4%	12%[38.3 µM]	2%	-23	5
COc1ccc(Cl)cc1NS(=O)(=O)c1c(C)nc2scc(C)n2c1=O	.	.	.	.	.	-1
COC(=O)CC1=NN(c2ccccc2)C(=O)/C1=C\c1ccc(OC)cc1	14µM*	-3%	4%	?	19	.
COCCn1c(=O)c(CCc2ccccc2)nc2cnc(Oc3ccccc3)nc21	.	.	-1%	?	.	.
O=C(NC(=S)Nc1ccc(-c2ccc(CO)o2)cc1)c1cccs1	.	.	-6%	20µM*	.	.
Cc1nn2c3ccccc3n(CC(=O)c3cccs3)c2nc1=O	.	.	4µM*	-10%	.	.
COc1ccccc1NC(c1cccnc1)c1ccc2cccnc2c1O (stereo not given)	-15%	-29%	12%	2.5µM*	67	9
COc1ccc2c(c1)OC(=O)CC2c1ccc2c(c1)OCO2 (stereo not given)	-6%	-4%[0.00818 µM]	3%	?	.	.
O=C(O)CCCCCNc1ccc2nsnc2c1[N+](=O)[O-]	28µM*	-4%	-5%	-5%	15	7
COC(=O)C(C)Sc1nc2c(c(=O)n1-c1ccccc1)SCC2 (stereo not given)	-8%	3%	-10%[38.3 µM]	3.2µM*	?	0
C/C(=C\C(=O)Nc1nccs1)c1ccccc1	16µM*	-6%	-3%[38.3 µM]	-5%	18	?
CCOc1ccc(-n2c(=S)sc3c(=O)[nH]c(SCC(=O)NC(C)CC)nc32)cc1 (stereo not given)	-14%	-4%	16%[38.3 µM]	-9%	-83*	-4
CCN(CC)C(=O)CSc1nc2sc(C)c(C)c2c(=O)[nH]1	13µM*	-2%	13%[38.3 µM]	?	43	2
Cc1oc2c(c1C(=O)Nc1cccc(C(=O)O)c1)CCCC2	1%	2%	9%[38.3 µM]	2%	-108*	4
Cc1[nH]n(-c2ccccc2)c(=O)c1C=Nc1ccc2[nH]c(=O)[nH]c2c1	-10%	1%	-1%	12%	28	.
CCN(CC)S(=O)(=O)c1cccc(C(=O)OCC(=O)Nc2ccc3c(c2)c2ccccc2n3CC)c1	-26%	-2%	0%	22µM*	22	.
Cc1cc(F)ccc1S(=O)(=O)N(C(=O)c1ccncc1)c1ccc(OC(=O)c2ccncc2)cc1	.	.	6%	6%	.	.
COC(=O)C1=C(C(=O)OC)[C@@H]2N(C)c3ccc(OC)cc3[C@@]23C[C@@H](C(=O)OC)N(S(=O)(=O)c2ccc(C#N)cc2)C3=N1	1%	-7%[11.4 µM]	2%	4%[13.5 µM]	.	.
COCCOC(=O)c1[nH]c2c(c1C)C(=O)CC(c1ccco1)C2 (stereo not given)	-11%	-7%	27%[38.3 µM]	?	-95*	4
O=C(O)CCN1CCOCC1	-6%	-5%	-8%[38.3 µM]	9%	31	-5
COC(=O)Oc1ccccc1C(=O)O	?	-2%	9%	-1%	.	.
